Measured values taken from PubChem BioAssay (NCATS).
Records with an inconclusive call do not appear. Entries that show only a call come without a potency. Values without a mark were called inactive. Activity calls are given as the source filed them. Calls come from the whole dose curve; as a rule, active = well fitted curve in the direction sought with a large enough effect; inconclusive = small, poorly fitted or top-dose-only effect, or another doubt; inactive = no such curve, though single readings can be large; an effect the other way counts as inactive or inconclusive.

Tests used:
[1] = tested on: Es-2; test: Primary qHTS to identify gynecologic anti-cancer compounds using libraries of approved drugs and bioactive compounds (AID 1345084); conditions: Gynecologic cancer cell panel viability, ATPlite luminescence, 48 h; series mostly up to 57.5 µM; note: nearly all actives have a fitted effect of over 55% in size
Summary of the method: (§1)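 Luminescence from the ATPlite ATP-monitoring reagent indicates viable cell number; lower signal means cytotoxicity. Cells received compound 16 h after seeding and were exposed for 48 h across five concentrations.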

[2] = tested on: HeLa; test: as above; conditions: Gynecologic cancer cell panel viability, ATPlite luminescence, 48 h; series mostly up to 57.5 µM
Summary of the method: as §1

[3] = tested on: Hek293T; test: as above; conditions: Gynecologic cancer cell panel viability, ATPlite luminescence, 48 h, control line for the selectivity index; series mostly up to 57.5 µM
Summary of the method: as §1

[4] = tested on: PA-1; test: as above; conditions: Gynecologic cancer cell panel viability, ATPlite luminescence, 48 h; series mostly up to 57.5 µM
Summary of the method: as §1

[5] = tested on: Tov112D; test: as above; conditions: Gynecologic cancer cell panel viability, ATPlite luminescence, 48 h; series mostly up to 57.5 µM
Summary of the method: as §1

[6] = qHTS assay to identify inhibitors of the type 1 interferon - major histocompatibility complex class I in skeletal muscle: Counter screen cell viability and HiBit confirmation (AID 1347412); conditions: iHSKM muscle cells + IFN-b, HiBiT or CellTiter-Glo, 24 h; for Potency: HiBiT; for all read-outs here: nearly all actives have a fitted effect of over 60% in size
Summary of the method: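 Human myoblast knock-in line, 4.0 ng/ml IFN-beta stimulation, 24 h compound treatment. Endpoints: HiBiT lytic luminescence (HLA-B level) and CellTiter Glo (ATP). Dosing 12 concentrations, 3-fold steps, 46 uM highest final.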

[7] = tested on: JEG-3; test: Primary qHTS to identify gynecologic anti-cancer compounds using libraries of approved drugs and bioactive compounds (AID 1345084); conditions: Gynecologic cancer cell panel viability, ATPlite luminescence, 48 h; series mostly up to 57.5 µM; note: nearly all actives have a fitted effect of over 55% in size
Summary of the method: as §1

[8] = tested on: OV90; test: as above; conditions: Gynecologic cancer cell panel viability, ATPlite luminescence, 48 h; series mostly up to 57.5 µM
Summary of the method: as §1

[9] = tested on: SKOV3; test: as above; conditions: Gynecologic cancer cell panel viability, ATPlite luminescence, 48 h; series mostly up to 57.5 µM
Summary of the method: as §1

[10] = tested on: Tov-21-G; test: as above; conditions: Gynecologic cancer cell panel viability, ATPlite luminescence, 48 h; series mostly up to 57.5 µM
Summary of the method: as §1

[11] = Drug repurposing screens with cells derived from glioblastoma tumor samples (AID 1345199); conditions: GBM patient neurospheres viability, ATP luminescence, 48 h; note: nearly all actives have a fitted effect of over 40% in size
Summary of the method: (§2)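 Four patient lines of CD133+ GBM neurospheres were screened at several concentrations; hits were retested in those lines plus three slower-growing GBM lines, using 48-hour treatment and ATP-based viability.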

[12] = tested on: astro; test: as above; conditions: viability, ATP luminescence, 48 h; series mostly up to 45.9 µM
Summary of the method: as §2
Potency is the fitted concentration of half-maximal effect.

SMILES	Potency [1]	Potency [2]	Potency [3]	Potency [4]	Potency [5]	Potency [6]	activity change, negative = inhibition ([6]; Viability, at 45.9 µM (top of the series)) [%]	Potency [7]	Potency [8]	Potency [9]	Potency [10]	activity, negative = cell killing ([11]; at 45.9 µM (top of the series), tumour line B) [%]	activity, negative = cell killing ([11]; at 46.1 µM (top of the series), tumour line C) [%]	Potency ([11]; tumour line A)	Potency [12]
CNC(=O)c1ccc(Nc2ncc(C(F)(F)F)c(NCc3nccnc3N(C)S(C)(=O)=O)n2)cc1	17.8 µM (active)	10 µM (active)	8.91 µM (active)	4.47 µM (active)	22.4 µM (active)	3.52 µM (active)	-7.39								
Cc1nnc(C(C)C)n1C1CC2CCC(C1)N2CCC(NC(=O)C1CCC(F)(F)CC1)c1ccccc1 (centres undefined)	inactive	inactive		inactive	inactive			inactive	inactive	inactive	inactive				
Cc1cc(N2CCCCC2)nc2ccccc12	inactive	inactive	inactive	inactive	inactive				inactive		inactive				
C=C[C@](C)(CC/C=C(\C)C(=O)O)O[C@@H]1OC[C@H](O)[C@H](O)[C@H]1O	inactive	inactive	inactive		inactive			inactive	inactive	inactive	inactive				
NCc1ccc(OCCCc2sc(-c3ccc4c(c3)/C(=N/Nc3nc5ccccc5s3)CCC4)nc2C(=O)O)cc1	inactive		inactive	inactive	inactive			inactive			inactive				
COC1CCCC/C(C)=C/C2C=C(C)C(C)C3C(CC(C)C)NC(=O)C23C(=O)C1 (centres undefined)		inactive	inactive	inactive	inactive			inactive	inactive		inactive				
C#C[C@]1(O)CC[C@H]2[C@@H]3CCC4=C/C(=N/O)CC[C@@H]4[C@H]3CC[C@@]21CC	inactive	14.1 µM (active)	inactive		inactive			inactive	inactive	inactive		-7.76	-27.9	12.6 µM (active)	20 µM (active)
CC(=O)N1c2ccccc2C2(O)CC3C(=O)NC(CC(C)C)C(=O)N3C12 (centres undefined)	inactive	inactive		inactive	inactive			inactive	inactive	inactive	inactive				
CCCCNC(=O)[C@@H]1Cc2ccccc2N1C(=O)[C@@H](N)CC	inactive	inactive		inactive	inactive			inactive	inactive	inactive	inactive				
CCOc1cc2ncc(C#N)c(Nc3ccc(OCc4ccccn4)c(Cl)c3)c2cc1NC(=O)/C=C/CN(C)C	inactive		inactive		inactive	1.57 µM (active)		inactive	inactive						
c1ccc(Nc2nc3c(s2)CCCc2[nH]ncc2-3)nc1	inactive		inactive	inactive	inactive			inactive	inactive	inactive	inactive				
